Experimental data reported in PubChem BioAssay (NCATS).
The source made the active and inactive calls. Calls follow the shape of the dose curve; as a rule, active = well fitted curve in the direction sought with a large enough effect; inconclusive = small, poorly fitted or top-dose-only effect, or another doubt; inactive = no such curve, though single readings can be large or run the other way.

Target: alpha-glucosidase (Oryza sativa, rice) (UniProt Q653V4)
Test: Counterscreen for Glucocerebrosidase Inhibitors: qHTS Assay for Rice alpha-Glucosidase at pH 5.0 (AID 997);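 also: 0% = full activity with enzyme and -100% = basal without enzyme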
Details: rice alpha-glucosidase enzyme activity; series mostly up to 76.9 µM; activity change, negative = inhibition: at the top concentration
Description: NIH Chemical Genomics Center [NCGC]
NIH Molecular Libraries Screening Centers Network [MLSCN]
PI Name: Zheng, Wei [NIH]
Alpha-glucosidase is responsible for hydrolysis of terminal, non-reducing 1,4-linked alpha-D-glucose residues with release of alpha-D-glucose. It is a lysosomal hydrolase that is required for the degradation of a small percentage (1-3%) of cellular glycogen in human. Deficiency of this enzyme results in glycogen-storage disease type II (GSDII), also referred to as Pompe disease, an autosomal recessive disorder. Structurally normal glycogen is accumulated in lysosomes and cytoplasm in affected patients, primarily in muscle tissues. Excessive glycogen storage within lysosomes may interrupt normal functioning of other organelles and leads to cellular injury. In turn, this leads to enlargement and dysfunction of the entire organ involved (eg, cardiomyopathy and muscle weakness).
It has reported that the improper folding and trafficking of alpha-glucosidase resulted from the genetic mutations may account for a significant number of Prope patients. […] We optimized this alpha-glucosidase assay in 1536-well plate format for identifying the novel small molecule inhibitors with the structures other than the sugar analogs in order to develop the new pharmacological chaperones.
NCGC Assay Protocol Summary:
This is a fluorogenic enzyme assay with 4-methylumbelliferyl-alpha-D-pyranoside as the substrate and rice alpha-glucosidase as the enzyme preparation. Upon the hydrolysis of this fluorogenic substrate, the resulting product, 1. 4-methyllumbelliferone, can be excited at 365 nm and emits at 440 nm which can be detected by a standard fluorescence plate reader. Data were normalized to the controls for basal activity (without enzyme) and 100% activity (with enzyme). In the AC50 values were determined from concentration-response data modeled with the standard Hill equation.
Assay buffer: 50 mM citric acid, 0.005% Tween-20, pH 5.0. (pH 5.0 is an optimal condition for this enzyme assay)
1536-well assay protocol for the human alpha-glucosidase:
(1) Add 2 ul/well of enzyme (4 nM final)
(2) Add 23 nL compounds in DMSO solution. The final titration was 0.7 nM to 77 uM.
(3) Add 1 ul of substrate (400 uM final)
(4) Incubate at room temperature for 20 min.
(5) Add 2 ul stop solution (1M NaOH and 1M Glycine mixture, pH 10)
(6) Detect the assay plate in a ViewLux plate reader (PerkinElmer) with Ex=365 nm and Em=440nm.
Keywords: Alpha-glucosidase, Prope Disease, pharmacological chaperone, chaperone therapy, high throughput screening, alpha-glucosidase inhibitor, MLSMR, MLSCN, NIH Roadmap, qHTS and NCGC

SMILES | activity change, negative = inhibition | outcome
O=C(O)c1cc2cc(Cc3cccnc3)ccc2o1 | -1.32% (inactive) | 
CC(C)COC(=O)OCN1C(=O)CN(CCN2CC(=O)N(COC(=O)OCC(C)C)C(=O)C2)CC1=O | 0.596% (inactive) | 
CN1[C@@H]2CC[C@H]1CC(OC(=O)c1c[nH]c3ccccc13)C2 (some centres undefined) | -0.677% (inactive) | 
COc1cc(-c2ccc(=O)[nH]n2)ccc1OC(F)F | -2.09% (inactive) | 
C[C@@H]1C(=O)NC2=Nc3cccc(Cl)c3CN21 | -1.38% (inactive) | 
C[C@]12CC[C@@H]3c4ccc(O)cc4CC[C@H]3[C@@H]1CC[C@@H]2O | -1.04% (inactive) | 
COc1cc(NS(C)(=O)=O)ccc1Nc1c2ccccc2nc2ccccc12 | 76.3% (inactive) | 
Oc1ccc(O)cc1 | -5.59% (inactive) | 
CCCC1O[C@@H]2C[C@H]3[C@@H]4CCC5=CC(=O)C=C[C@]5(C)[C@H]4[C@@H](O)C[C@]3(C)[C@]2(C(=O)CO)O1 (some centres undefined) | -5.56% (inactive) | 
CC(C)NC[C@@H](O)COc1cccc2ccccc12 |  | inactive
Nc1cc(Cl)c(NC2=NCCN2)c(Cl)c1 | -0.0506% (inactive) | 
CCCn1c(=O)[nH]c(=O)c2[nH]cnc21 | -3.6% (inactive) | 
O=C1CCC(c2ccc(-n3ccnc3)cc2)=NN1 | -0.218% (inactive) | 
CN1CCC[C@@H]1c1cccnc1 | -3.34% (inactive) | 
N[C@@H](Cc1cnc[nH]1)C(=O)O | -3.04% (inactive) | 
CNCCC=C1c2ccccc2CCc2ccccc21 | -2% (inactive) | 
Oc1cc(O)c2c(c1)O[C@H](c1ccc(O)c(O)c1)[C@H](O)C2 | -1.63% (inactive) | 
C1CCc2nnnn2CC1 | -2.54% (inactive) | 
C[N+]1(CCCCC[N+]2(C)CCCC2)CCCC1 | -2.26% (inactive) | 
